# Experimental data reported in ChEMBL document CHEMBL1201862, “PubChem BioAssay data set” (2004).
# These assays gave more results; the selection is not random.
# Molecular target: T1, Protein RecA (Mycobacterium tuberculosis) (UniProt P9WHJ3)
# T1 sequence (whole entry): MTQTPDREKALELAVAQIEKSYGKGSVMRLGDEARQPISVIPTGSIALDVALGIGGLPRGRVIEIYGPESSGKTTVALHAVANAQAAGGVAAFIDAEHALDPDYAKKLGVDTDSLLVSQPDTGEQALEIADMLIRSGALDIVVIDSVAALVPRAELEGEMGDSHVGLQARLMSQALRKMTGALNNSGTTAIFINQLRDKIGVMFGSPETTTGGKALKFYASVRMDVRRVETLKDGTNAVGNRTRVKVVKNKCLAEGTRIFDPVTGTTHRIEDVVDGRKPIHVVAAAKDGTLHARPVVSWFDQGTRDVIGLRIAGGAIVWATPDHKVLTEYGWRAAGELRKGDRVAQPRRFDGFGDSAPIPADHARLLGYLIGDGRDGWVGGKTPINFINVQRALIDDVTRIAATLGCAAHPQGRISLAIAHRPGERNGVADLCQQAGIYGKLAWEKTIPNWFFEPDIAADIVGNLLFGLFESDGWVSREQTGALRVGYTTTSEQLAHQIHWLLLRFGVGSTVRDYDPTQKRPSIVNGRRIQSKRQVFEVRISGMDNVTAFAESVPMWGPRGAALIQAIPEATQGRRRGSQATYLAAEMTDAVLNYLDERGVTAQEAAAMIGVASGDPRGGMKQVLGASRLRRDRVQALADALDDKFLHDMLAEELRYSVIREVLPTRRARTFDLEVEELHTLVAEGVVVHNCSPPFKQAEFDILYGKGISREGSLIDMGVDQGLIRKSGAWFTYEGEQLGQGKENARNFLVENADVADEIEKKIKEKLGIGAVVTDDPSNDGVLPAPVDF
# Test: M. tuberculosis H37Rv growth inhibition, dose response, strain H37Rv (AID 489010); call rule not given here;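 also: whole Mycobacterium tuberculosis cells grown in culture and not purified RecA protein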
# Format: functional
row,SMILES,IC90
1,Cc1cc(Br)c2c(c1)/C(=C/C(=O)c1cccs1)C(=O)N2,> 100 µM (active)
2,Cc1nc2c(=O)n(C)c(=O)nc-2n(C)n1,4.19 µM (active)
3,Cc1sc2ncnc(Sc3nnnn3-c3ccccc3)c2c1C,> 100 µM (active)
4,Cc1ccc2c(c1)c1c3n2CCN(C(=O)CCl)C3CCC1 (stereo not drawn),8.43 µM (active)
5,COc1ccc(C(=O)c2c(C(F)(F)F)oc3c2C(=O)c2ccccc2C3=O)cc1OC,13.8 µM (active)
6,Cc1[nH]n(-c2ccccc2)c(=O)c1C(c1cccc([N+](=O)[O-])c1)c1c(C)[nH]n(-c2ccccc2)c1=O,> 100 µM (active)
7,COc1cc(NCCCCCCCN)c2ncccc2c1,57.8 µM (active)
8,CC(NC(=O)COC(=O)c1cc(NS(=O)(=O)c2ccc(Cl)c([N+](=O)[O-])c2)ccc1O)C1CC2CCC1C2 (stereo not drawn),> 100 µM (active)
9,Cc1ccc(C)c(Sc2ccc(NC(=O)CCl)cc2)c1,> 100 µM (active)
10,Cc1ccc(C(=O)Oc2ccc([N+](=O)[O-])cc2)cc1S(=O)(=O)N1CCCCCC1,> 100 µM (active)
11,O=C(NC(N=C(S)Nc1ccc(Cl)cc1Cl)C(Cl)(Cl)Cl)c1cccc([N+](=O)[O-])c1 (stereo not drawn),15.2 µM (active)
12,COc1ccc(N(C(=O)CCl)C(C(=O)NCCc2ccccc2)c2cccs2)cc1 (stereo not drawn),22.9 µM (active)
13,CC(=O)n1cc(N(C(=O)CCl)c2ccccc2)c2ccccc21,5.8 µM (active)
14,Cc1nn(-c2ccccc2)c(Cl)c1CN(C(=O)CCl)c1cccc2ccccc12,35.5 µM (active)
15,COC(=O)c1c(C)oc2ccc(N(C(=O)c3ccncc3)S(=O)(=O)c3ccc4ccccc4c3)cc12,> 100 µM (active)
16,Cc1ccccc1-n1ncc2c([N+](=O)[O-])cc([N+](=O)[O-])cc21,2.16 µM (active)
17,O=C(OCn1ncc(Cl)c(Cl)c1=O)c1ccccc1Cl,> 100 µM (active)

row,SMILES,IC90
1,CSc1nnc(NC(=O)c2nc(S(=O)(=O)Cc3cccc(C)c3)ncc2Cl)s1,44.7 µM (active)
2,COc1cccc(N(C(=O)CCl)C(C(=O)NCCc2ccccc2)c2cccs2)c1 (stereo not drawn),32 µM (active)
3,CSc1nnc(NC(=O)c2nc(S(=O)(=O)Cc3ccccc3F)ncc2Cl)s1,> 100 µM (active)
4,Cc1ccc(N(NC(=O)C(O)(c2ccccc2)c2ccccc2)C(=O)CCl)cc1,27.4 µM (active)
5,CN1C(=O)C(=C2CC(c3ccccc3)N(C(=O)CCl)N2)C(=O)N(C)C1=O (stereo not drawn),> 100 µM (active)
6,Cc1ccc(C(=O)OCn2ncc(Cl)c(Cl)c2=O)cc1,> 100 µM (active)
7,Fc1ccc(Oc2nc(-c3ccccc3)nnc2C(F)(F)F)cc1,> 100 µM (active)
8,Cc1oc2c(c1C(=O)NCc1cccnc1)C(=O)c1ccccc1C2=O,< 0.2 µM (active)
9,Cc1nn(-c2ccccc2)c(Cl)c1CN(C(=O)CCl)c1ccc(Cl)cc1,8.54 µM (active)
10,Cc1cc(C)cc(Cn2ncc(Cl)c(Cl)c2=O)c1,25.7 µM (active)
11,O=C(Cc1ccccc1)c1c[nH]c(C(=O)C(Cl)(Cl)Cl)c1,> 100 µM (active)
12,Cc1ccc(CS(=O)(=O)c2ncc(Cl)c(C(=O)Nc3nnc(C(C)C)s3)n2)cc1,> 100 µM (active)
13,Clc1ccc(-n2nnnc2Sc2ncnc3sccc23)cc1,9.74 µM (active)
14,Cn1nc(-c2ccccn2)nc2c(=O)n(C)c(=O)nc1-2,22.3 µM (active)
15,O=C(NC1=C(NC2CCS(=O)(=O)C2)C(=O)c2ccccc2C1=O)c1ccccc1 (stereo not drawn),> 100 µM (active)
16,Cc1ccc(-n2nnc3c(SCC(=O)NCC4CCCO4)ncnc32)cc1 (stereo not drawn),> 100 µM (active)
